Shown are actives, neighbours in structure and some others; about 12% of the full set was active somewhere.
HP1b chromo inh = blocks HP1-beta chromodomain binding to methylated histone tails; P83916; AlphaScreen HP1-beta / biotin-H3K9me3 peptide binding; Potency, µM (top dose mostly 114 µM), for the others: at the highest dose activity change, negative = inhibition, most hits filed as inhibitors; 390,000 tested, 0.56% active; AID 540317; also: nearly all actives have a fitted effect of over 70% in size
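Compound inhibition of the preformed complex between 50 nM HP1-beta and 50 nM biotinylated H3K9me3 peptide was read by AlphaScreen. Buffer was PBS pH 7.4 with 0.01% Tween-20. Incubations ran 30 min at room temperature, with 10 ug/mL donor/acceptor beads.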
Sfp PPTase inh = blocks B. subtilis Sfp PPTase activity. Q9F4F7. Potency, µM, without a hit: largest response in the series, negative = inhibition, actives largely listed as inhibitors. Biochemical Sfp PPTase activity, qHTS. AID 1490. 310,000 tested, 3.5% active;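 also: the enzyme is Sfp with the accession as filed and its product quenches rhodamine fluorescence; 0% = enzyme reaction without inhibitor and -100% = no enzyme wells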
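With Hepes-Na pH 7.6 buffer containing 10 mM MgCl2, Sfp (15 nM) modified BHQ-2-YbbR (12.5 uM) using rhodamine-CoA (5 uM). Two reads 30 minutes apart at 525/598 nm yielded each well's rate.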
TDP1 block = inhibitors of human tyrosyl-DNA phosphodiesterase TDP1 | recombinant TDP1, AlphaScreen DNA substrate cleavage | 350,000 tested, 0.28% active | Q9NUW8 | AID 485290 | Potency, µM (series often up to 130 µM), inactives show top-dose activity change, negative = inhibition, most hits filed as inhibitors; also: % is scaled to controls: 0 for no effect and ±100 for the full control effect; nearly all actives have a fitted effect of over 40% in size
Target sequence (Q9NUW8 whole entry, looked up): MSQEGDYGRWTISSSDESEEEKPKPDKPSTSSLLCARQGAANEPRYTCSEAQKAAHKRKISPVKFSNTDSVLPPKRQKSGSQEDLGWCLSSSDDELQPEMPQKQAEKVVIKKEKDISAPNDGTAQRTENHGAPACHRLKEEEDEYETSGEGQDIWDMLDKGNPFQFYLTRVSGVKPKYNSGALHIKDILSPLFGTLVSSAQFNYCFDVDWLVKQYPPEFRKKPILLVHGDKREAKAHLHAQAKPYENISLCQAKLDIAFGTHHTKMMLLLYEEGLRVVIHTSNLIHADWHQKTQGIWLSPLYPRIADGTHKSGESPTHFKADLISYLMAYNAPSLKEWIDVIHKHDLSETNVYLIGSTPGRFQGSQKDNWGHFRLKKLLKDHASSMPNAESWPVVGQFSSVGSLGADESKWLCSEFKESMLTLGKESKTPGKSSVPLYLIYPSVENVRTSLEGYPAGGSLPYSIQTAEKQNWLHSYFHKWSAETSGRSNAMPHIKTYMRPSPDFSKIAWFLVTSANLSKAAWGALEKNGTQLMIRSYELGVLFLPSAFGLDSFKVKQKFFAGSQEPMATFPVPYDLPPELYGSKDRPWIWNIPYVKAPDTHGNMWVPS
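Here, a 5' biotin and 3' phosphotyrosine-FITC DNA oligonucleotide reports Tdp1 activity: intact substrate bridges AlphaScreen beads, while cleavage leaves a 3' phosphate and drops signal. All incubations at room temperature.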
JMJD2A Tudor = blocks the human JMJD2A Tudor domain. AlphaScreen JMJD2A-Tudor / H3K4me3 peptide binding. Potency, µM (series often up to 114 µM), without a hit: at the top dose activity change, negative = inhibition, usual class: inhibitors. 390,000 tested, 4.4% active; also: % is scaled to controls: 0 for no effect and ±100 for the full control effect; nearly all actives have a fitted effect of over 50% in size
BAZ2B inh = inhibitors of human BAZ2B bromodomain | Q9UIF8 | AlphaScreen BAZ2B-H3K14Ac peptide displacement | Potency, µM (doses to about 114 µM), for the others: top-dose activity change, negative = inhibition, hits mostly inhibitors | 360,000 tested, 4.4% active; also: % is scaled to controls: 0 for no effect and ±100 for the full control effect; nearly all actives have a fitted effect of over 60% in size
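Multi-concentration screen (max 110 uM) measuring displacement of acetylated histone H3 peptide from BAZ2B by AlphaScreen, using 50 nM protein, 50 nM peptide and 10 ug/mL streptavidin donor plus Ni-chelate acceptor beads.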
G9a block = G9a (human) methyltransferase inhibition. Q96KQ7. G9a H3K9 monomethylation, AlphaScreen, 2 h. Potency, µM (doses to about 102 µM), for inactives: at the highest dose activity, negative = inhibition, usual class: inhibitors. 350,000 tested, 8.8% active. AID 504332; also: % is scaled to controls: 0 for no effect and ±100 for the full control effect; nearly all actives have a fitted effect of over 75% in size
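G9a (20 nM) was preincubated 15 min with compound, then reacted 2 h at room temperature with 500 nM biotin-H3K9 peptide and 20 µM SAM. Monomethyl-H3K9 detected by AlphaScreen using anti-H3K9me1 antibody.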
The depositor's hits bear a star; [ ] = dose if it differs, or a comment. Calls follow the shape of the dose curve; as a rule, active = well fitted curve in the direction sought with a large enough effect; inconclusive = small, poorly fitted or top-dose-only effect, or another doubt; inactive = no such curve, though single readings can be large; an effect the other way counts as inactive or inconclusive. Potency is read from the fitted curve at half-maximal effect.

What do the screens show for `COc1ccc(OC)c(-n2c(-c3ccccc3)n[nH]c2=S)c1`?
HP1b chromo inh: 21%; Sfp PPTase inh: -10%; TDP1 block: 1%; JMJD2A Tudor: 3.2µM*; BAZ2B inh: -5%; G9a block: inconclusive

What do the screens show for `CCCC(=O)Nc1ccc2c(c1)nc1n2CCN(C2CCCCC2)C1`?
HP1b chromo inh: -5%; Sfp PPTase inh: 25%; TDP1 block: 8%; JMJD2A Tudor: inconclusive; BAZ2B inh: -29%; G9a block: 13µM*

Results for Cc1cc(C)n(C(C)CC(=O)NCc2ccc(N(C)C)cc2)n1 (centres undefined) ?
HP1b chromo inh: 14%; TDP1 block: 3%; JMJD2A Tudor: -29%; BAZ2B inh: -9%; G9a block: inconclusive

How did CCc1ccc(NC(=O)Nn2cnnc2)cc1 do in these assays?
HP1b chromo inh: 28%; Sfp PPTase inh: 9%; TDP1 block: 5%; JMJD2A Tudor: -10%; BAZ2B inh: -17%; G9a block: 8%

How did Cc1ccc(C(=O)N2CCN(CCNC(=O)C(=O)NCc3ccc(Cl)cc3)CC2)cc1 do in these assays?
HP1b chromo inh: 23%; Sfp PPTase inh: -10%; TDP1 block: 1%; JMJD2A Tudor: -10%; BAZ2B inh: -12%

Results for CCC(C)(C)NC(=O)CCn1c(-c2ccccc2)cc(C(C)=O)c1C ?
HP1b chromo inh: 6%; Sfp PPTase inh: -4%; TDP1 block: 5%; JMJD2A Tudor: -17%; BAZ2B inh: 50µM*; G9a block: -22%

How did COc1ccc(NC(=S)NNC(=S)Nc2cccc(C(F)(F)F)c2)cc1 do in these assays?
HP1b chromo inh: inconclusive; Sfp PPTase inh: 20µM*; TDP1 block: 10%; JMJD2A Tudor: inconclusive; BAZ2B inh: inconclusive; G9a block: 22µM*

How did CN(C)Cc1c(O)ccc2c(=O)c(-c3ccc(Cl)cc3)coc12 do in these assays?
HP1b chromo inh: 23%; Sfp PPTase inh: 3%; TDP1 block: 4%; JMJD2A Tudor: inconclusive; BAZ2B inh: -3%

Results for Cc1nnc(NC(=O)CSc2cn(CCNC(=O)c3ccccc3)c3ccccc23)s1 ?
HP1b chromo inh: 48%; Sfp PPTase inh: -19%; TDP1 block: 8%; JMJD2A Tudor: -15%; BAZ2B inh: -3%; G9a block: 28µM*

Results for [O-]/C(=C(\C(=S)Nc1ccc(SC(F)F)cc1)[n+]1ccccc1)c1ccc(Cl)cc1Cl ?
HP1b chromo inh: -6%; Sfp PPTase inh: 14%; TDP1 block: 8%; JMJD2A Tudor: inconclusive; BAZ2B inh: inconclusive; G9a block: 35µM*

Results for CC(=O)c1ccc(NC(=O)C2CCC(CNS(=O)(=O)c3ccc(Br)s3)CC2)cc1 (centres undefined) ?
HP1b chromo inh: 10%; TDP1 block: 5%; JMJD2A Tudor: -12%; BAZ2B inh: -2%; G9a block: -3%[59 µM]

What do the screens show for `COc1ccc(NC(=O)CSc2nc(-c3ccc(OC)cc3)cc(=O)[nH]2)cc1`?
HP1b chromo inh: 42%; JMJD2A Tudor: -5%; BAZ2B inh: 20%; G9a block: 36%[59 µM]

What do the screens show for `O=C(c1cccnc1)N1CCN(C(=O)c2cccc(Cl)c2)CC1`?
HP1b chromo inh: 65%; Sfp PPTase inh: 7%; JMJD2A Tudor: -3%; BAZ2B inh: 3%

How did OCCSc1ccc2nnc(-c3ccccc3)n2n1 do in these assays?
HP1b chromo inh: 13%[57 µM]; TDP1 block: 2%; JMJD2A Tudor: -8%[57.1 µM]

Results for COc1ccc(-c2nc(S(=O)(=O)c3ccc(C)cc3)c(NCc3ccccc3)o2)cc1 ?
HP1b chromo inh: 16%; JMJD2A Tudor: inconclusive; BAZ2B inh: -27%; G9a block: 11µM*

Results for Cc1cc(-c2cccs2)c(C#N)c(=S)[nH]1 ?
HP1b chromo inh: 20%; Sfp PPTase inh: 20µM*; JMJD2A Tudor: 7.9µM*; BAZ2B inh: -20%; G9a block: 1.6µM*

How did CCN1N=C(C)C=C(c2ccccc2)n2c1nc1ccccc12 do in these assays?
HP1b chromo inh: 25%; Sfp PPTase inh: 14%; TDP1 block: 4%; JMJD2A Tudor: -12%; BAZ2B inh: -17%; G9a block: 79µM*

What do the screens show for `NC(=O)c1sc2nc(-c3ccccc3)c3c(c2c1N)CCCC3`?
HP1b chromo inh: 67%; Sfp PPTase inh: 40µM*; TDP1 block: 4%; JMJD2A Tudor: -5%; BAZ2B inh: inconclusive; G9a block: inconclusive

How did Nc1nnc(-c2cccc(F)c2)s1 do in these assays?
HP1b chromo inh: -24%; Sfp PPTase inh: -8%; JMJD2A Tudor: -17%; BAZ2B inh: -11%; G9a block: -27%

What do the screens show for `CCOC(=O)c1c(C)[nH]c(C)c1C(=O)COC(=O)c1ccc(OC)cc1`?
HP1b chromo inh: -3%; Sfp PPTase inh: 4%; TDP1 block: 1%; JMJD2A Tudor: -18%[57.1 µM]; BAZ2B inh: inconclusive; G9a block: 40µM*

How did Cc1ccc(OC(C)C(=O)N2CC(=O)Nc3ccccc32)cc1 (centres undefined) do in these assays?
HP1b chromo inh: 23%; Sfp PPTase inh: 13%; JMJD2A Tudor: -13%; BAZ2B inh: -8%; G9a block: 3.5µM*

How did COc1ccc(/C=N/N2CCN(c3ccccc3OC)CC2)cc1OC do in these assays?
HP1b chromo inh: -11%; Sfp PPTase inh: 19%; TDP1 block: 6%; JMJD2A Tudor: inconclusive; BAZ2B inh: inconclusive; G9a block: 45µM*

What do the screens show for `CCc1ccccc1N1C(=O)N(CC(=O)c2ccc(Cl)cc2)c2ccccc2S1(=O)=O`?
HP1b chromo inh: 33%; TDP1 block: 3%; JMJD2A Tudor: -6%; BAZ2B inh: 4%; G9a block: 0%[59 µM]

How did CCN1CCCC1CNC(=S)Nc1ccc(C(C)=O)cc1 (centres undefined) do in these assays?
HP1b chromo inh: 16%; Sfp PPTase inh: 4%; TDP1 block: 8%; JMJD2A Tudor: -30%; BAZ2B inh: -27%; G9a block: 40µM*

Results for Cc1cc(C)c2c(c1)c(C)cc1nnc(SCc3ccccc3C#N)n12 ?
HP1b chromo inh: 32%; TDP1 block: -2%; JMJD2A Tudor: -16%; BAZ2B inh: inconclusive; G9a block: -34%[59 µM]

Results for O=C(N/C(=C/C=C/c1ccccc1)C(=O)N1CCCCC1)c1ccc([N+](=O)[O-])cc1 ?
HP1b chromo inh: 1%; Sfp PPTase inh: -14%; TDP1 block: 10%; JMJD2A Tudor: inconclusive; BAZ2B inh: -35%; G9a block: 50µM*

How did CC1CC1c1ccc(/C=C(\C#N)C(=O)Nc2ccc(Cl)cc2Cl)o1 (centres undefined) do in these assays?
HP1b chromo inh: 28%; Sfp PPTase inh: 56µM*; TDP1 block: 0%; JMJD2A Tudor: -16%; BAZ2B inh: -11%; G9a block: -5%[59 µM]
